{
  "source": "the supplement of paper PMC3334620",
  "note": "Whole data set: some 33,000 sequences, median “E-score (-0.5 to 0.5)” near -0.041, cut for the highest 2% near 0.37. Only a selection was taken, and the highest values are over-represented in it overall.",
  "data": [
    {"biological_target": "T1, Ecm22 (UniProt Q05958)", "T1 sequence": "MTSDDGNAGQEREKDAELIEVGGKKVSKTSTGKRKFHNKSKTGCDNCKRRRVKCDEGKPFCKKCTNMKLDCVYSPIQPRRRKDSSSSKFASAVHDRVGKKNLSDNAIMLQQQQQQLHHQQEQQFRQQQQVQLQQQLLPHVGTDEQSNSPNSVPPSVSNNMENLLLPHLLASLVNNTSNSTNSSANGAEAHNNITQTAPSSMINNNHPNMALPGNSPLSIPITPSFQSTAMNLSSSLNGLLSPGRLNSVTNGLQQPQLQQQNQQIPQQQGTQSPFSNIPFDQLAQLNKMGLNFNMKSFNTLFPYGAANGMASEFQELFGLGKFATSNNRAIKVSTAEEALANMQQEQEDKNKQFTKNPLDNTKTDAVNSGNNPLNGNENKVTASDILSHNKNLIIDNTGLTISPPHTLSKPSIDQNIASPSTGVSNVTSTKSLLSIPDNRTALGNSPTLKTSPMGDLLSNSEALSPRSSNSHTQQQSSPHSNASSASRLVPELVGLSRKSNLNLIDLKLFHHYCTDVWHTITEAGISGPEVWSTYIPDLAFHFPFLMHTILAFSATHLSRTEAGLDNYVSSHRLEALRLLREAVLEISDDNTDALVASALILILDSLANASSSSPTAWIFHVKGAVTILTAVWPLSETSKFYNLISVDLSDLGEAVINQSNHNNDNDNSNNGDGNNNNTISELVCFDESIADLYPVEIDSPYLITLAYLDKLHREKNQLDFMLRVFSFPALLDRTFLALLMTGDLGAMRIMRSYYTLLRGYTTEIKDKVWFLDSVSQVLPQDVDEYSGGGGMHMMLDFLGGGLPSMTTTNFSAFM", "assay": "PBM E-score (8-mer binding enrichment) (E-score (-0.5 to 0.5)); higher = stronger / more preferred TF binding", "details": "protein concentration: 200 nM; construct: GST-full length", "protocol": "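Universal 'all 10-mer' protein binding microarrays (Agilent AMADID 015681) probed with GST-tagged S. cerevisiae TFs (full-length or DBD) made by in vitro transcription/translation (PURExpress), about 100-200 nM. Bound TF was detected with fluorescent anti-GST. Each ungapped 8-mer (which stands for itself and its reverse complement) is scored by the PBM enrichment score (E-score), a modified Wilcoxon-Mann-Whitney statistic from -0.5 to +0.5, computed with the Universal PBM Analysis Suite. Scale: above 0.35 generally sequence-specific binding.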", "values": [
      {"sequence": "AGTACATA", "PBM E-score": -0.0214},
      {"sequence": "ATCAGGTC", "PBM E-score": 0.113},
      {"sequence": "ACGACGAC", "PBM E-score": 0.364},
      {"sequence": "CTCAGCTC", "PBM E-score": -0.0614},
      {"sequence": "AAACTGTT", "PBM E-score": -0.124},
      {"sequence": "TGAACAAA", "PBM E-score": 0.165},
      {"sequence": "GAACGATC", "PBM E-score": 0.432},
      {"sequence": "ACGAACCC", "PBM E-score": 0.28},
      {"sequence": "AATCTCGA", "PBM E-score": 0.0888},
      {"sequence": "AACGCATT", "PBM E-score": 0.0189},
      {"sequence": "CCCGTCCG", "PBM E-score": -0.309},
      {"sequence": "ACCGTACA", "PBM E-score": 0.371},
      {"sequence": "CAGGGTGA", "PBM E-score": -0.192},
      {"sequence": "GAACGAGA", "PBM E-score": 0.464},
      {"sequence": "AAACGGCG", "PBM E-score": 0.391},
      {"sequence": "TGAAAAAA", "PBM E-score": -0.0832},
      {"sequence": "ACGAGGAG", "PBM E-score": 0.349},
      {"sequence": "ACGCAGAT", "PBM E-score": 0.194},
      {"sequence": "AGAGGGAT", "PBM E-score": -0.0615},
      {"sequence": "CACGAGCC", "PBM E-score": 0.143},
      {"sequence": "AGCGACCT", "PBM E-score": 0.0578},
      {"sequence": "CACCACAG", "PBM E-score": -0.132},
      {"sequence": "ACCGCTAA", "PBM E-score": 0.144},
      {"sequence": "TCGTTAAA", "PBM E-score": 0.44},
      {"sequence": "CTAAGCGA", "PBM E-score": 0.385},
      {"sequence": "ACCGTAGA", "PBM E-score": 0.0719},
      {"sequence": "ATCGTTGC", "PBM E-score": 0.347},
      {"sequence": "CGTACGTA", "PBM E-score": 0.367},
      {"sequence": "CCGAGGCC", "PBM E-score": 0.117},
      {"sequence": "CTAGGGAC", "PBM E-score": -0.323},
      {"sequence": "TAATCGCA", "PBM E-score": 0.215},
      {"sequence": "AACGATTG", "PBM E-score": 0.384},
      {"sequence": "AGGAGTAT", "PBM E-score": -0.109},
      {"sequence": "CCGCTTTC", "PBM E-score": -0.0554},
      {"sequence": "ACCGTAAC", "PBM E-score": 0.231},
      {"sequence": "CGAACGTA", "PBM E-score": 0.214},
      {"sequence": "AGACCTTG", "PBM E-score": -0.252},
      {"sequence": "CGTTAAGC", "PBM E-score": 0.4},
      {"sequence": "CCTCGCTA", "PBM E-score": 0.215},
      {"sequence": "CCGACCGA", "PBM E-score": 0.203},
      {"sequence": "AACGTATA", "PBM E-score": 0.411},
      {"sequence": "AGTATTTA", "PBM E-score": -0.0192},
      {"sequence": "GGGTATAC", "PBM E-score": 0.15},
      {"sequence": "ATTCGTTC", "PBM E-score": 0.432},
      {"sequence": "AACCGTAT", "PBM E-score": 0.341},
      {"sequence": "AACAGTTA", "PBM E-score": -0.1},
      {"sequence": "CGGGTACC", "PBM E-score": -0.134},
      {"sequence": "AGTTCCGA", "PBM E-score": 0.226},
      {"sequence": "ACTGGGGC", "PBM E-score": -0.276},
      {"sequence": "CACGAAGA", "PBM E-score": 0.226},
      {"sequence": "TCGGGTCA", "PBM E-score": 0.241},
      {"sequence": "AAGCGAAC", "PBM E-score": 0.268},
      {"sequence": "CCACTTCC", "PBM E-score": 0.0365},
      {"sequence": "AAACGATA", "PBM E-score": 0.435},
      {"sequence": "AAGAACCC", "PBM E-score": -0.0304},
      {"sequence": "ACGAAACA", "PBM E-score": 0.335},
      {"sequence": "CAAGTGCG", "PBM E-score": -0.0245},
      {"sequence": "GTATCGGA", "PBM E-score": 0.199},
      {"sequence": "CCTCGTTC", "PBM E-score": 0.474},
      {"sequence": "ATTCGTGC", "PBM E-score": -0.00078},
      {"sequence": "AGGCTCTC", "PBM E-score": -0.162},
      {"sequence": "GACCAGGA", "PBM E-score": -0.0856},
      {"sequence": "CATATAAG", "PBM E-score": 0.0284},
      {"sequence": "CTACTGCA", "PBM E-score": -0.158},
      {"sequence": "CGTACAAC", "PBM E-score": 0.434},
      {"sequence": "AAGAACCT", "PBM E-score": -0.208},
      {"sequence": "CCGCTTAA", "PBM E-score": 0.291},
      {"sequence": "CGGGAACC", "PBM E-score": 0.0199},
      {"sequence": "ACTAAGGA", "PBM E-score": 0.1},
      {"sequence": "ATTTCTGA", "PBM E-score": -0.286},
      {"sequence": "CGACGAGA", "PBM E-score": 0.08},
      {"sequence": "TGTGTAAA", "PBM E-score": -0.0334},
      {"sequence": "ACTTTCCA", "PBM E-score": -0.205},
      {"sequence": "GACGAGTA", "PBM E-score": 0.117},
      {"sequence": "CCCCTAGC", "PBM E-score": -0.254},
      {"sequence": "ACAATGGA", "PBM E-score": -0.0436},
      {"sequence": "ATAGTACA", "PBM E-score": 0.151},
      {"sequence": "GAATCGTC", "PBM E-score": 0.14},
      {"sequence": "ATAGGTTC", "PBM E-score": 0.00586},
      {"sequence": "AGACGATA", "PBM E-score": 0.143},
      {"sequence": "AATGGGGG", "PBM E-score": -0.268},
      {"sequence": "GAAGAAGA", "PBM E-score": -0.0416},
      {"sequence": "AAAGTGTT", "PBM E-score": -0.0118},
      {"sequence": "CTCTCCGC", "PBM E-score": -0.147},
      {"sequence": "AACGATTA", "PBM E-score": 0.382},
      {"sequence": "CCGAGCCC", "PBM E-score": 0.0573},
      {"sequence": "ATTCGTGA", "PBM E-score": -0.00041}
    ]}
  ]
}
